Laboratory results: PubChem BioAssay (NCATS)
Inconclusive results are not listed. Where a call stands in place of a potency, no number is given. Active and inactive are the calls of the source. Calls follow the shape of the dose curve; as a rule, active = well fitted cell-killing curve with a large enough effect; inconclusive = small, poorly fitted or top-dose-only effect, or effect the other way; inactive = no such curve, though single readings can be large or run the other way. Starred links: 1 amine or outer side, 2 acyl side, 3 side chain; linkers in the order of their positions; H or OH if unused. Positions of bridges follow the written chain, without caps; N, C: chain ends. Non-standard residues stand in square brackets, D forms with d. Residues, ends and D or L forms follow the SMILES beside them. Chains are numbered I, II in the order given. Actinocin(9to1) = Cc1c2oc3c(C)ccc(C(=O)[*:1])c3nc-2c(C(=O)[*:2])c(N)c1=O; NMeV = CN[CH](C(=O)O)C(C)C; Sar = CNCC(=O)O

assay: Quantitative High-Throughput drug screen in 47 multiple myeloma cell lines against the NCATS MIPE library collection: ARD_JJKsccE7 cell viability assay (AID 1918929); conditions: ARD myeloma cell line viability, CellTiter-Glo, 48 h; series mostly up to 45.8 µM
Description: PI: Beverly A. Mock Ph.D.
Laboratory of Cancer Biology and Genetics,
Center for Cancer Research, National Cancer Institute,
National Institute of Health, Bethesda, Maryland
Drug resistance and disease progression are common in multiple myeloma (MM) patients, underscoring the need for new therapeutic combinations. […] We hypothesized that effective combinations would reduce MYC expression and enhance p16 activity. […] These preclinical data identify potentially useful drug combinations for evaluation in drug-resistant MM and reveal potential mechanisms of combined drug sensitivity.
Described herein is the primary MIPE qHTS used to cherrypick compounds. Validated compounds were then further tested for potential synergistic activiy.
[1] Peat TJ, Gaikwad SM, Dubois W, Gyabaah-Kessie N, Zhang S, Gorjifard S, Phyo Z, Andres M, Hughitt VK, Simpson RM, Miller MA, Girvin AT, Taylor A, Williams D, D'Antonio N, Zhang Y, Rajagopalan A, Flietner E, Wilson K, Zhang X, Shinn P, Klumpp-Thomas C, McKnight C, Itkin Z, Chen L, Kazandijian D, Zhang J, Michalowski AM, Simmons JK, Keats J, Thomas CJ, Mock BA. Drug combinations identified by high-throughput screening promote cell cycle transition and upregulate Smad pathways in myeloma. Cancer Lett. 2023 Aug 1;568:216284. doi: 10.1016/j.canlet.2023.216284. Epub 2023 Jun 24. PMID: 37356470; PMCID: PMC10408729.
SEQUENCE No. (e.g., 1, 2, 3, etc.); […] (e.g., Cells, Incubation, Reagent, etc.); VALUE and DESCRIPTION.
1; Cells; 5 uL; white, solid bottom 1536-well Greiner assay plate.
2; Compounds; 23 nL; Kalypsis pin tool (Wako USA) equipped with a 1536-well pin head to transfer to the assay plates.
3; Incubation; 48 hours; 37C incubation.
4; Reagent;5uL; CellTiter Glo (Promega).
5; Detector; 425V; Luminescence; Viewlux PerkinElmer.
NOTES (numbers refer to Sequence numbers above)
1. The cell-based screening methods employed in this study were like those previously published. Briefly, the corresponding myeloma cell lines were screened in 1,536-well plates with 500 cells, 5-uL per well for inhibition of cell viability (assessed by measuring ATP levels with CellTiterGlo).
2. NCATS MIPE 4.0 library of approved and investigational drugs were added using the Kalypsis pin tool. Wells treated with DMSO only for 100% viability and media only wells for 0% viability were used as controls.
3. The assay plates were covered and incubated for 48 hours in a 37C, 5% CO2 incubator with controlled humidity.
4. After 48 hours, CellTilter-GloTM luminescent substrate mix (Promega) reagent was added to the assay plate and plates we incubated for 5 min at room temperature.
5. Signal was measured as median relative luminescence units on a ViewLux (PerkinElmer) multiplate reader.
[1] Heske CM, Davis MI, Baumgart JT, Wilson K, Gormally MV, Chen L, Zhang X, Ceribelli M, Duveau DY, Guha R, Ferrer M, Arnaldez FI, Ji J, Tran HL, Zhang Y, Mendoza A, Helman LJ, Thomas CJ. Matrix Screen Identifies Synergistic Combination of PARP Inhibitors and Nicotinamide Phosphoribosyltransferase (NAMPT) Inhibitors in Ewing Sarcoma. Clin Cancer Res. 2017 Dec 1;23(23):7301-7311. doi: 10.1158/1078-0432.CCR-17-1121. Epub 2017 Sep 12. PMID: 28899971; PMCID: PMC6636827.
Potency is read from the fitted curve at half-maximal effect.

Structure (SMILES) | Potency
CC(C)(O)CC[C@@H](O)[C@](C)(O)[C@H]1CC[C@@]2(O)C3=CC(=O)[C@@H]4C[C@@H](O)[C@@H](O)C[C@]4(C)[C@@H]3CC[C@]12C | inactive
OCC(O)C(O)C(O)CO (stereo not given) | inactive
Cc1ccc([N+](=O)[O-])cc1S(=O)(=O)N(C)N=Cc1cnc2ccc(Br)cn12 | 11.8 nM (active)
C[C@H](NC(=O)Cc1cc(F)cc(F)c1)C(=O)N[C@H](C(=O)OC(C)(C)C)c1ccccc1 | inactive
Cc1c2oc3c(C)ccc(C(=O)NC4C(=O)NC(C(C)C)C(=O)N5CCCC5C(=O)N(C)CC(=O)N(C)C(C(C)C)C(=O)OC4C)c3nc-2c(C(=O)NC2C(=O)NC(C(C)C)C(=O)N3CCCC3C(=O)N(C)CC(=O)N(C)C(C(C)C)C(=O)OC2C)c(N)c1=O (stereo not given) (I: TVP[Sar][NMeV] / II: TVP[Sar][NMeV]; ester I:1-I:C, II:1-II:C; linker I:N-II:N via Actinocin(9to1); configuration not given here) | inactive
Cc1cn([C@@H]2O[C@H](CO)[C@@H](O)[C@H]2F)c(=O)[nH]c1=O | inactive
Cn1cnc(=N)c2[nH]cnc21 | 105 nM (active)
O=C1NC(=O)[C@@H](c2cn3c4c(cccc24)CCC3)[C@H]1c1c[nH]c2ccccc12 | 66.2 nM (active)
C[C@H](NC(=O)C(C#N)=Cc1cccc(Br)n1)c1ccccc1 | 11800 nM (active)
N#Cc1ccc(COC[C@H]2O[C@@H](n3c(NCc4ccc(Cl)c(Cl)c4)nc4c(N)ncnc43)[C@@H](O)[C@@H]2O)cc1 | 5260 nM (active)
Cn1c(Nc2ccc(C(F)(F)F)cc2)nc2cc(Oc3ccnc(-c4ncc(C(F)(F)F)[nH]4)c3)ccc21 | 16600 nM (active)
COc1cc(OC)cc(-c2ccc3ncc4ccc(=O)n(-c5ccc(N6CCNCC6)c(C(F)(F)F)c5)c4c3c2)c1 | 2640 nM (active)
FC(F)(F)c1ccc(Nc2nc3ccc(Oc4ccnc(-c5ncc(C(F)(F)F)[nH]5)c4)cc3[nH]2)cc1 | 14800 nM (active)
O=C(c1ccc(F)cc1)N1CCC[C@H](c2nc(-c3ccc(F)cc3)no2)C1 | inactive
OCCN1C[C@H](O)[C@@H](O)[C@H](O)[C@@H]1CO | inactive
CN(C)c1ccc(C(=O)NCCCCCCC(=O)NO)cc1 | 332 nM (active)
Cc1[nH]c(C=C2C(=O)Nc3ccccc32)c(C)c1CCC(=O)O | 20900 nM (active)
Cc1cc(-c2nnc3n2CCCCC3)c(C)n1-c1ccccc1 | inactive
O=C(C=CC#Cc1cccc(NS(=O)(=O)c2ccccc2)c1)NO | 1180 nM (active)
C[C@H]1[C@@H](OC(=O)CCC(=O)O)O[C@@H]2O[C@@]3(C)CC[C@@H]4[C@H](C)CC[C@@H]1[C@@]24OO3 | 1480 nM (active)

Structure (SMILES) | Potency
CC1(C)O[C@@H]2C[C@H]3[C@@H]4CCC5=CC(=O)C=C[C@]5(C)[C@@H]4[C@@H](O)C[C@]3(C)[C@]2(C(=O)CO)O1 | 5.3 nM (active)
C=C1C(=CC=C2CCC[C@]3(C)[C@@H]([C@H](C)CCCC(C)(C)O)CC[C@@H]23)C[C@@H](O)C[C@@H]1O | 4180 nM (active)
CC(=O)NC(CS)C(=O)O (stereo not given) | inactive
COc1cc2ncnc(Nc3cccc(Br)c3)c2cc1OC | 16600 nM (active)
Cc1ncc(-c2ccnc(Nc3ccc(S(C)(=O)=O)cc3)n2)n1C(C)C | 2960 nM (active)
COc1ccc(Nc2cc(-c3cnc(N)nc3)nc(N3CCOCC3)n2)cn1 | 372 nM (active)
COc1ccc([C@@H]2CNC(=O)C2)cc1OC1CCCC1 | inactive
O=C(O)C=Cc1ccc(Cn2ccnc2)cc1 | inactive
COc1cc(C)c(C=CC(C)=CC=CC(C)=CC(=O)O)c(C)c1C | inactive
CCCc1nc(C(C)(C)O)c(C(=O)O)n1Cc1ccc(-c2ccccc2-c2nn[nH]n2)cc1 | inactive
NC[C@H]1O[C@H](O[C@H]2[C@@H](O)[C@@H](O[C@H]3O[C@H](CO)[C@@H](O)[C@H](N)[C@@H]3O)[C@H](N)C[C@@H]2N)[C@H](N)C[C@H]1O | inactive
C[C@H](NCc1ccc(OCc2cccc(F)c2)cc1)C(N)=O | 5260 nM (active)
CC(C)C[C@H](NC(=O)CNC(=O)c1cc(Cl)ccc1Cl)B1OC(=O)CC(CC(=O)O)(C(=O)O)O1 (stereo not given in full) | 52.6 nM (active)
CC(Cc1ccc(O)c(O)c1)(NN)C(=O)O (stereo not given) | inactive
Nc1nc(=O)n([C@H]2CSC(CO)O2)cc1F (stereo not given in full) | inactive
CCN1CCN(C(=O)N[C@H](C(=O)N[C@@H]2C(=O)N3C(C(=O)O)=C(CSc4nnnn4C)CS[C@@H]23)c2ccc(O)cc2)C(=O)C1=O | inactive
O=C(O)C(=O)Nc1cccc(C2=NN=N[N]2)c1 | inactive
NC(=O)c1ncn([C@@H]2O[C@H](CO)[C@@H](O)[C@@H]2O)c1O | inactive
CCOC(=O)C=C[C@H](C[C@@H]1CCNC1=O)NC(=O)[C@@H](CC(=O)[C@@H](NC(=O)c1cc(C)on1)C(C)C)Cc1ccc(F)cc1 | inactive
CC(=O)SCC(Cc1ccccc1)C(=O)NCC(=O)OCc1ccccc1 (stereo not given) | 8330 nM (active)
